Here are results for 72 sequences from the supplement of paper PMC10338343.

± gives the standard deviation. Whole data set: some 5,500 sequences, median “pre-steady-state target cleavage rate” near 0.1, cut for the highest 2% near 0.64. This is one part of a sample in which the highest values are shown more often than they occur.

The assay relates to MIWI (PIWIL1) piRISC loaded with piRNA #2 (30 nt). Briefly: pre-steady-state target cleavage rate (min^-1); MIWI and MILI are mouse PIWI proteins and EfPiwi is from a freshwater sponge; tags in brackets are library labels; higher = faster piRNA-guided slicing of the target. As to conditions: guide: piRNA #2 5'p-UUAGGUAACCCAGUAGAUCCAGAGGAAUUC; auxiliary factor: 500 nM mouse GTSF1. The method in brief: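 Sequencing of uncleaved targets, normalised to depth and to weakly complementary targets, was the readout of this Cleave-'n-Seq assay. A transcribed, DNA-blocked target RNA library (0.1 nM) was mixed with 1 nM active affinity-purified piRISC carrying one synthetic guide, with or without 500 nM GTSF1 partner protein, in HEPES–potassium acetate buffer at 33 °C for 0–8 or 0–960 min. Three trials were pooled, k3 was capped at 0.0001 min^-1, and a burst-and-steady-state fit gave the pre-steady-state cleavage rate.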
In the case of CUAUUCCUGACGAUCUACUGGGUUACCUAA, the “pre-steady-state target cleavage rate” value was 0.133 ± 0.023.

Consider CAAUUCCUCAGGAUCUACUGGGUUACGUAA, for which the “pre-steady-state target cleavage rate” value is 0.594 ± 0.058.

Regarding GAUUUCCUCUCGAUCUACUGGGUUACCUAA, the “pre-steady-state target cleavage rate” value worked out at 0.66 ± 0.067.

With GAAUUCCUCUGCAACUACUGGGUUACCUAA, the “pre-steady-state target cleavage rate” value came to 0.413 ± 0.048.

With CUUUUUCCUCUGGAUCUACUGGGUUACCUAA, the “pre-steady-state target cleavage rate” value came to 0.308 ± 0.046.

With CUUAACCUCUGGAUCUACUGGGUUACCGUAA, the “pre-steady-state target cleavage rate” value is 0.155 ± 0.019.

Regarding CUUAAGGACUGGAUCUACUGGGUUACCGUAA, the “pre-steady-state target cleavage rate” value stood at 0.0402 ± 0.032.

For the sequence CUAUUCCUCUGGAUCUACUGGAGUUACCUAA, the “pre-steady-state target cleavage rate” value stood at 0.00422 ± 0.0041.

Take GAUUUCCUCUGGAUCUACUGGGUUACCUAA: the “pre-steady-state target cleavage rate” value turned out to be 0.183 ± 0.042.

Turning to CAUUUCCUCUGGAUCUACUGGGUUACCUAA, the “pre-steady-state target cleavage rate” value stood at 0.541 ± 0.059.

As to CAAUACCUCUGGAUCUACUGCGUUACCUAA, the “pre-steady-state target cleavage rate” value turned out to be 0.488 ± 0.063.

For CAAUUCCUCUGGAUUUACUGGGUUACCUAA, the “pre-steady-state target cleavage rate” value amounted to 0.681 ± 0.062.

With CAAUUCCUCUGGAACUACUGGGUUACCAAA, the “pre-steady-state target cleavage rate” value was 0.289 ± 0.055.

Regarding CUUAACCUGUGGAUCUACUGGGUAACCUAA, the “pre-steady-state target cleavage rate” value was 0.0751 ± 0.013.

For CAAUUCCUCUGGAUCUUCUGGGUUACCUAA, the “pre-steady-state target cleavage rate” value is 0.49 ± 0.065.

CUUAACCUCAGGAUCUAGUGGGUUACCUAA: the “pre-steady-state target cleavage rate” value was 0.128 ± 0.017.

CUUAAGGAGAGGAUCUACUGGGUUAACCUAA: the “pre-steady-state target cleavage rate” value was 0.00722 ± 0.0036.

Take CUUAACCUCUGGAUCUAGUCGGUUACCUAA: the “pre-steady-state target cleavage rate” value turned out to be 0.0063 ± 0.0049.

On to CUUAAGGUCUGGAUCUACAGGGUUACCUUA, for which the “pre-steady-state target cleavage rate” value was found to be 0.0564 ± 0.011.

Turning to CAAUUCCACUGGAUCUACUGGGUUACCAAA, the “pre-steady-state target cleavage rate” value came out at 0.456 ± 0.083.

Turning to CUUAAGGUGACGAUCUACUGGGUUACCUAA, the “pre-steady-state target cleavage rate” value is 0.0052 ± 0.0036.

In the case of CAAUUCCUCUCGAUCUACUGGGUUACGUAA, the “pre-steady-state target cleavage rate” value was 0.885 ± 0.061.

On to CAAUUCCUCUGGAUCUACUGGGAUACCUUA, for which the “pre-steady-state target cleavage rate” value was determined as 0.219 ± 0.046.

For CAAUUCCUCUGGAUAUACUGGGUUACCUAA, the “pre-steady-state target cleavage rate” value was found to be 0.724 ± 0.043.

For CUUAAGCUCUGGAUCUACUGGCUUACCUAA, the “pre-steady-state target cleavage rate” value is 0.0576 ± 0.012.

With CAAUUCCUCUCGAUCUACUGGGUAACCUAA, the “pre-steady-state target cleavage rate” value amounted to 0.476 ± 0.058.

For the sequence CUUAUCCUCUGGUUCUACUGGGUUACCUAA, the “pre-steady-state target cleavage rate” value amounted to 0.607 ± 0.047.

As to CAAUUCCACUGGAUCUACUGGGUUAGCUAA, the “pre-steady-state target cleavage rate” value worked out at 0.223 ± 0.076.

For the sequence CUUAUCCUCUGGAUCUACAGGGUAACCUAA, the “pre-steady-state target cleavage rate” value stood at 0.128 ± 0.023.

As to GAAUUCCUGUGGAUCUACUGGGUUACGUAA, the “pre-steady-state target cleavage rate” value was 0.637 ± 0.063.

CUUAAGGACUGGAUCUACUGGGUCUACCUAA: the “pre-steady-state target cleavage rate” value amounted to 0.0638 ± 0.033.

On to CUUAAGCUCUCGAUCUACAGGGUUACCUAA, for which the “pre-steady-state target cleavage rate” value worked out at 0.185 ± 0.012.

In the case of CUAUUCCUCUGGAUCUACUGGGUAACCUAA, the “pre-steady-state target cleavage rate” value turned out to be 0.231 ± 0.042.

CUUAACCUCUGGAUCUACAGGGUUAGCUAA: the “pre-steady-state target cleavage rate” value was determined as 0.0376 ± 0.0069.

As to CUUUUCCUCUGGAUCUACUGGGUUACGUAA, the “pre-steady-state target cleavage rate” value turned out to be 0.664 ± 0.034.

For CUUUUCCUCUGGCAUCUACUGGGUUACCUAA, the “pre-steady-state target cleavage rate” value was determined as 0.331 ± 0.089.

With GAAUUCCUCUAGGAUCUACUGGGUUACCUAA, the “pre-steady-state target cleavage rate” value came to 0.348 ± 0.074.

In the case of CUUUACCUCUGGAUCUACUGGGUUUCCUAA, the “pre-steady-state target cleavage rate” value came to 0.167 ± 0.029.

Consider CUAAUCCUCAGGAUCUACUGGGUUACCUAA, for which the “pre-steady-state target cleavage rate” value was found to be 0.55 ± 0.055.

Take CUUAACCACUGGAUCUACUGGGUUACGUAA: the “pre-steady-state target cleavage rate” value stood at 0.402 ± 0.031.

CAAUUCCUCUGGUUCUACUGGGUUACGUAA: the “pre-steady-state target cleavage rate” value was 0.688 ± 0.045.

Turning to CAAUUCCUCUCCAUCUACUGGGUUACCUAA, the “pre-steady-state target cleavage rate” value stood at 0.829 ± 0.057.

Regarding GAAAUCCUCUCGAUCUACUGGGUUACCUAA, the “pre-steady-state target cleavage rate” value was found to be 0.586 ± 0.054.

For the sequence CUUAAGGUCUGGAUCUACUGCGUUACCAAA, the “pre-steady-state target cleavage rate” value stood at 0.109 ± 0.029.

On to CUUAACCUCUGGAUCUUCAGGGUUACCUAA, for which the “pre-steady-state target cleavage rate” value came out at 0.112 ± 0.014.

For GAAUUCCUCUGGUUCUACUGGGUAACCUAA, the “pre-steady-state target cleavage rate” value was found to be 0.288 ± 0.063.

For the sequence CUAUUCCUCUGAGAUCUACUGGGUUACCUAA, the “pre-steady-state target cleavage rate” value is 0.471 ± 0.042.

With CUUAAGCUCUGGAACUACUCGGUUACCUAA, the “pre-steady-state target cleavage rate” value stood at 0.0422 ± 0.011.

Take CUAAUCCUCUGGUUCUACUGGGUUACCUAA: the “pre-steady-state target cleavage rate” value stood at 0.755 ± 0.048.

On to CUUAUACCUCUGGAUCUACUGGGUUACCUAA, for which the “pre-steady-state target cleavage rate” value was 0.389 ± 0.061.

Turning to CUUAUCCACUGCAUCUACUGGGUUACCUAA, the “pre-steady-state target cleavage rate” value is 0.314 ± 0.018.

Regarding GAAUUCCUCUGAUCUACUGGGUUACCUAA, the “pre-steady-state target cleavage rate” value came to 0.454 ± 0.062.

Turning to CUUAUCCUCUGGAUCUACAGGGUUACCAAA, the “pre-steady-state target cleavage rate” value was 0.237 ± 0.03.

For the sequence GAAUUCCUCUGGAUCUACUGGUGUUACCUAA, the “pre-steady-state target cleavage rate” value worked out at 0.0068 ± 0.0031.

On to GAAUUCCUCAGGAUCUACUGCGUUACCUAA, for which the “pre-steady-state target cleavage rate” value came to 0.518 ± 0.048.

For the sequence CUUUUCCUCUCGAUCUACUGGGUUACCUAA, the “pre-steady-state target cleavage rate” value was found to be 0.602 ± 0.04.

Take CUAUUCCUCUCGAUCUACUCGGUUACCUAA: the “pre-steady-state target cleavage rate” value was 0.196 ± 0.017.

For the sequence CAAUUCCUCUCGAUCUACUGGGUUACCAAA, the “pre-steady-state target cleavage rate” value worked out at 0.904 ± 0.073.

Take GAAUUCCUCCUGGAUCUACUGGGUUACCUAA: the “pre-steady-state target cleavage rate” value turned out to be 0.445 ± 0.047.

As for CUAUUCCUCUGGAUCUACUGAGUUACCUAA, the “pre-steady-state target cleavage rate” value came out at 0.823 ± 0.06.

As for CUUAUCCUCUCGAUCAACUGGGUUACCUAA, the “pre-steady-state target cleavage rate” value came to 0.508 ± 0.033.

As to CAAUUCCUCUGGAUCUACUGGGUUACCAAA, the “pre-steady-state target cleavage rate” value stood at 0.509 ± 0.068.

GAAUUCCUCUCCUUCUACUGGGUUACCUAA: the “pre-steady-state target cleavage rate” value was determined as 0.781 ± 0.06.

As for CUUAACCUCUGGAUGUUCUGGGUUACCUAA, the “pre-steady-state target cleavage rate” value worked out at 0.244 ± 0.019.

Regarding GAAUUCCUCUGGAUCUACUGGGUUACCUGAA, the “pre-steady-state target cleavage rate” value was 0.735 ± 0.26.

Regarding CAAUUCCUCUGGAACUACUGGGUUUCCUAA, the “pre-steady-state target cleavage rate” value was found to be 0.348 ± 0.1.

Regarding GAAUUCCUCUGAGAUCUACUGGGUUACCUAA, the “pre-steady-state target cleavage rate” value was found to be 0.381 ± 0.046.

For CAAUUCGACUGGAUCUACUGGGUUACCUAA, the “pre-steady-state target cleavage rate” value is 0.357 ± 0.05.

Turning to CUAUUCCUCUGCAUCUUCUGGGUUACCUAA, the “pre-steady-state target cleavage rate” value is 0.316 ± 0.028.

With GAAUUCCUCUGGUUCUACUGGGUUACCUUA, the “pre-steady-state target cleavage rate” value was found to be 0.427 ± 0.064.

Take CUAUUCCUCAGGUUCUACUGGGUUACCUAA: the “pre-steady-state target cleavage rate” value turned out to be 0.584 ± 0.05.

On to CUUAAGGUCUGGAUCAACUGGGUUACGUAA, for which the “pre-steady-state target cleavage rate” value stood at 0.293 ± 0.039.
